KDM5B inh = blocks human KDM5B histone demethylase activity. Potency, µM (top dose mostly 57.7 µM), usual class: inhibitors. KDM5B demethylase, FDH-coupled NADH fluorescence (FDH is formaldehyde dehydrogenase). 220,000 compounds, 2.6% hits. Q9UGL1; active = well fitted inhibition curve with a large enough effect; also: 0% is about no effect; nearly all actives have a fitted effect of over 70% in size
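qHTS format, multiple compound concentrations. Buffer 50 mM HEPES pH 7.5/0.01% Tween-20; 200 nM KDM5BΔAP final; 10 min compound preincubation; substrate-mix levels 12.5 µM peptide, 25 µM α-KG, 0.25 mM NAD⁺; 30 min RT; ΔRFU.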
* marks the source's active call; other numbers are inactive results; i = inactive. The sample as a whole holds a higher share of hits than the screen did. Potency is read from the fitted curve at half-maximal effect.

SMILES | KDM5B inh
CC1=C[C@@H](CNC(=O)CC(C)(C)C)[C@H](C(C)C)C[C@H]1CC(=O)O | 28µM*
O=c1c2nc(NCc3cccs3)ccc2ncn1Cc1ccccc1 | 40µM*
O=C(Oc1cccc2cccnc12)c1cccc2ccccc12 | i
C[C@H](O)c1onc(-c2ccc(F)cc2)c1C(=O)NC1CCC1 | i
COc1ccc(-c2nc(-c3ccccc3)nc3c2CN(C(=O)C2CCCC2)CC3)cc1 | i
O=C(N[C@H]1CCN2C(=O)c3cc(-c4ccc(F)cc4F)ccc3NC(=O)[C@H]12)C1CCCC1 | i
COCC(=O)Nc1ccc(-c2noc([C@@H]3CCCN3Cc3ncc[nH]3)n2)cn1 | 40µM*
COc1ccccc1-c1ccc(CN2C3CCC2CN(C(=O)c2ccncc2)C3)cc1 | i
O=C1CN(C(=O)COc2ccc(Br)cc2Cl)c2ccccc2N1 | i
c1ccc(CCN2CCNCC2)nc1 | i
CNCCN1C(=O)CC[C@H]2CN(C(=O)N3CCOCC3)CC[C@H]21 | i
Cc1ccc(-c2ccc3nnc(CNC(=O)c4ccco4)n3n2)cc1 | 32µM*
COc1ccc(-c2cc3ncc4c(n3n2)-c2cc(F)ccc2OC4)cc1 | i
CN(c1ccccc1)c1cc(=O)c2ccnc(N3CCN(c4ccccn4)CC3)c2o1 | i
Cc1noc2c(-c3ccnn3C)cc(-c3ccc(F)cc3)nc12 | i
O=C(c1ccncc1)N1CCC2(CC1)CC(N(Cc1ccccc1)C1CC1)CCO2 (centres undefined) | i
COc1ccc(-c2noc([C@@H]3CCCN3C(=O)c3ccco3)n2)cc1OC | i
COc1ccc(-c2cc(=O)n3[nH]c(C)c(-c4ccc(OC)cc4)c3n2)cc1 | i
Cc1nc2ccccc2nc1SC(C)C(=O)NCC(C)C (centres undefined) | i
COc1ccc(-c2cc3c(ccn3C)c(C(=O)NCCc3cnc[nH]3)n2)cn1 | 35µM*
Cn1ccc(C(=O)NCc2nnc3n2C(C(=O)NCc2ccc(F)cc2)CC3)n1 (centres undefined) | i
CCCn1cc(C(=O)CSc2nnc(C)s2)c2ccccc21 | i
Cc1cc(C)cc(NC(=O)c2cc(C)nc3ccccc23)c1 | i
CCc1ccc(C(=O)COC(=O)CCc2ccccc2)cc1 | i
COCc1ccc2c(c1)c(OC(C)(C)C(=O)NCCCn1ccnc1)nn2Cc1cccnc1 | i
SMILES | KDM5B inh
O=C(NC1CCc2nnc(C3CC3)n2CC1)c1cccs1 (centres undefined) | i
Cc1cc(N2CCN(c3cccc(C)c3C)CC2)n2nc(-c3ccco3)nc2n1 | i
O=C(NCc1cc(F)ccc1F)c1cccnc1N1CC2CC(C1)[C@H]1CCCC(=O)N1C2 (some centres undefined) | 32µM*
CC(C)S(=O)(=O)N1CC(Oc2ccc(-c3noc(-c4cccnc4)n3)cc2)C1 | 28µM*
CC1=C(C)CC(C(=O)N2CCc3ccccc3C2)C(C(=O)O)C1 (centres undefined) | i
Cc1ccc2c(C(=O)N3CCN(CC(C)C)CC3)cc(NC(=O)C3CCC3)cc2n1 | 22µM*
O=C(c1cccnc1)N1CCCC2(C1)C(=NC1CCCCC1)NC(=O)N2c1cccnc1 (centres undefined) | i
O=C(c1noc2c1CCCC2)N1CCOc2ccc(CN3CCN(c4ccccn4)CC3)cc2C1 | i
CCN(CC)Cc1c(C=O)sc2c1CCCC2 | i
COc1ccc(NC(=O)c2ccc3c(c2)NC(=O)CCS3)cn1 | i
COc1cccc(CN2CC3(C2)C(=O)N(Cc2ccccc2Cl)C(=O)[C@@H]2C[C@@H](O)CN23)c1 | i
Cn1c(CSc2ccccc2Cl)nc2c1c(=O)[nH]c(=O)n2C | i
Cc1cc(C(=O)OCC(=O)Nc2cccc(C)c2C)c2ccccc2n1 | i
CN1CCN(C(=O)CCC[C@@H]2[C@H]3CCCN4CCC[C@@H](CN2Cc2ccccc2)[C@@H]34)CC1 | 32µM*
O=C(N[C@H]1[C@H]2CCO[C@H]2[C@@H]1N1CCCC1)c1cc2c(s1)CCCCC2 | i
CC(=O)N1CCC(C(=O)N2CCCn3cc(-c4ccccc4)nc32)CC1 | i
CCOC(=O)CSc1nc2ccccc2c(=O)n1-c1ccccc1OC | i
CN1CCC(N2CC[C@H](c3nc4ccc(C#N)cc4[nH]3)C2)CC1 | 35µM*
CN1CCC(NC(=O)c2cc(-c3ccccc3Cl)nc3ccccc23)CC1 | i
N#Cc1nc(Cc2ccccc2)oc1NCc1ccc(F)cc1 | i
c1cc(-c2ccc3c(c2)OCCCO3)n2nc(C3CCC3)nc2n1 | 16µM*
COc1cccc(-c2cc(-c3c(C)noc3C)cc3c2C(=O)N(C)C3=O)c1OC | i
COc1c(N)ccnc1-c1cccc(CN2CCOCC2)c1 | i
CCS(=O)(=O)N1CCC(Oc2ncccc2C(=O)N(C)C)C1 (centres undefined) | i
CCc1ccc2[nH]c(C(C)(C)C)c(C=O)c2c1 | i

Compound activity (PubChem)
